Measurements published in the supplement of paper PMC8728848.
The full list was thinned out, with the strongest signals kept by preference.

Assays:
Assay in all cases: glycan array binding signal (z-score within array); higher = stronger binding
Details in all cases: glycan notation: IUPAC condensed, linker removed
[1] = target: Fuc(a1-2)Gal(b1-3)GlcNAc(b1-2)Man(a1-3)[Fuc(a1-2)Gal(b1-3)GlcNAc(b1-2)Man(a1-6)]Man(b1-4)GlcNAc(b1-4)GlcNAc
Procedure, shortened: (§1)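 The Consortium for Functional Glycomics database supplied 3228 glycan arrays, of which those lacking an available protein sequence were dropped. The binding signal, a within-array Z-score, was averaged across arrays of the same protein sequence and across linkers. Negative scores can be read as non-binding.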

[2] = target: Fuc(a1-2)Gal(b1-3)GlcNAc(b1-3)[Fuc(a1-2)Gal(b1-3)GlcNAc(b1-6)]GalNAc
Procedure, shortened: as §1

[3] = target: Fuc(a1-2)Gal(b1-4)GlcNAc(b1-3)Gal(b1-4)GlcNAc(b1-2)Man(a1-3)[Fuc(a1-2)Gal(b1-4)GlcNAc(b1-3)Gal(b1-4)GlcNAc(b1-2)Man(a1-6)]Man(b1-4)GlcNAc(b1-4)GlcNAc
Procedure, shortened: as §1

[4] = target: Fuc(a1-2)Gal(b1-4)GlcNAc(b1-3)[Fuc(a1-2)Gal(b1-4)GlcNAc(b1-6)]GalNAc
Procedure, shortened: as §1

[5] = target: Fuc(a1-2)Gal(b1-4)GlcNAc6S
Procedure, shortened: as §1

[6] = target: Fuc(a1-2)Gal6S(b1-3)GlcNAc6S
Procedure, shortened: as §1

[7] = target: Fuc(a1-2)[GalNAc(a1-3)]Gal(b1-4)GlcNAc(b1-6)GalNAc
Procedure, shortened: as §1

[8] = target: Fuc(a1-2)[GalNAc(a1-3)]Gal(b1-4)[Fuc(a1-3)]GlcNAc(b1-3)GalNAc
Procedure, shortened: as §1

Fuc(a1-3)GlcNAc = target: Fuc(a1-3)GlcNAc
Procedure, shortened: as §1

[9] = target: Fuc(a1-3)[Gal(b1-4)]Glc6S
Procedure, shortened: as §1

[10] = target: Fuc(a1-3)[Gal(b1-4)]GlcNAc6S
Procedure, shortened: as §1

[11] = target: Fuc(a1-3)[Gal3S(b1-4)]GlcNAc6S
Procedure, shortened: as §1

[12] = target: Gal(a1-3)Gal(b1-4)[Fuc(a1-3)]GlcNAc
Procedure, shortened: as §1

Gal(b1-3)GalNAc = target: Gal(b1-3)GalNAc
Procedure, shortened: as §1

[13] = target: Gal(b1-3)GalNAc(a1-3)[Fuc(a1-2)]Gal(b1-4)Glc
Procedure, shortened: as §1

[14] = target: Gal(b1-3)GlcNAc(b1-2)Man(a1-3)[Gal(b1-3)GlcNAc(b1-2)Man(a1-6)]Man(b1-4)GlcNAc(b1-4)GlcNAc
Procedure, shortened: as §1

[15] = target: Gal(b1-3)GlcNAc(b1-3)Gal(b1-4)GlcNAc
Procedure, shortened: as §1

[16] = target: Gal(b1-3)GlcNAc(b1-3)Gal(b1-4)GlcNAc(b1-2)[Gal(b1-3)GlcNAc(b1-3)Gal(b1-4)GlcNAc(b1-6)]Man(a1-6)[Gal(b1-3)GlcNAc(b1-3)Gal(b1-4)GlcNAc(b1-2)Man(a1-3)]Man(b1-4)GlcNAc(b1-4)[Fuc(a1-6)]GlcNAc
Procedure, shortened: as §1

[17] = target: Gal(b1-3)GlcNAc(b1-6)[Gal(b1-3)]GalNAc
Procedure, shortened: as §1

Gal(b1-3)GlcNAc6S = target: Gal(b1-3)GlcNAc6S
Procedure, shortened: as §1

[18] = target: Gal(b1-3)[Neu5Ac(b2-6)]GalNAc
Procedure, shortened: as §1

[19] = target: Gal(b1-4)GlcNAc(b1-2)Man(a1-6)[GlcNAc(b1-2)Man(a1-3)]Man(b1-4)GlcNAc(b1-4)GlcNAc
Procedure, shortened: as §1

[20] = target: Gal(b1-4)GlcNAc(b1-3)Gal(b1-4)GlcNAc(b1-3)Gal(b1-4)GlcNAc(b1-2)Man(a1-3)[Gal(b1-4)GlcNAc(b1-3)Gal(b1-4)GlcNAc(b1-3)Gal(b1-4)GlcNAc(b1-2)Man(a1-6)]Man(b1-4)GlcNAc(b1-4)GlcNAc
Procedure, shortened: as §1

[21] = target: Gal(b1-4)GlcNAc(b1-3)Gal(b1-4)GlcNAc(b1-3)Gal(b1-4)GlcNAc(b1-3)Gal(b1-4)GlcNAc(b1-2)Man(a1-3)[Gal(b1-4)GlcNAc(b1-3)Gal(b1-4)GlcNAc(b1-3)Gal(b1-4)GlcNAc(b1-3)Gal(b1-4)GlcNAc(b1-2)Man(a1-6)]Man(b1-4)GlcNAc(b1-4)[Fuc(a1-6)]GlcNAc
Procedure, shortened: as §1

[22] = target: Gal(b1-4)GlcNAc(b1-3)Gal(b1-4)GlcNAc(b1-3)Gal(b1-4)GlcNAc(b1-3)Gal(b1-4)GlcNAc(b1-2)[Gal(b1-4)GlcNAc(b1-3)Gal(b1-4)GlcNAc(b1-3)Gal(b1-4)GlcNAc(b1-3)Gal(b1-4)GlcNAc(b1-6)]Man(a1-6)[Gal(b1-4)GlcNAc(b1-3)Gal(b1-4)GlcNAc(b1-3)Gal(b1-4)GlcNAc(b1-3)Gal(b1-4)GlcNAc(b1-2)Man(a1-3)]Man(b1-4)GlcNAc(b1-4)[Fuc(a1-6)]GlcNAc
Procedure, shortened: as §1

[23] = target: Gal(b1-4)GlcNAc(b1-3)GalNAc
Procedure, shortened: as §1

Gal(b1-6)Gal = target: Gal(b1-6)Gal
Procedure, shortened: as §1

Gal6P(b1-4)GlcNAc = target: Gal6P(b1-4)GlcNAc
Procedure, shortened: as §1

GalNAc(a1-3)Gal = target: GalNAc(a1-3)Gal
Procedure, shortened: as §1

GalNAc(b1-3)Gal = target: GalNAc(b1-3)Gal
Procedure, shortened: as §1

B1: Agalectin (Anopheles gambiae) (protein)
chain: MSNRPFTAKFPRYPENGDEVFIRGKLKDDAKSFSVNFCLPRPAQVAEHQTPPYIALHFKTIYDERDDTSRVVLNWKNLQWQQEEVLDNYWHVDRSQTFRVVFRLHEDCIKVFVNSVDHPPDYQFPVQLPLDQIESIELWDDVEHVEEISFRYDNGNSY
glycan array binding signal (z-score) [1]: 5.71
glycan array binding signal (z-score) [2]: 4.19
glycan array binding signal (z-score) [3]: -0.148
glycan array binding signal (z-score) [4]: -0.321
glycan array binding signal (z-score) [5]: -0.769
glycan array binding signal (z-score) [6]: -0.208
glycan array binding signal (z-score) [7]: 0.074
glycan array binding signal (z-score) [8]: -0.12
glycan array binding signal (z-score) (Fuc(a1-3)GlcNAc): -1.07
glycan array binding signal (z-score) [9]: -0.632
glycan array binding signal (z-score) [10]: 0.34
glycan array binding signal (z-score) [11]: -0.759
glycan array binding signal (z-score) [12]: -0.066
glycan array binding signal (z-score) (Gal(b1-3)GalNAc): -0.47
glycan array binding signal (z-score) [13]: -0.559
glycan array binding signal (z-score) [14]: 1.66
glycan array binding signal (z-score) [15]: -0.854
glycan array binding signal (z-score) [16]: 3.14
glycan array binding signal (z-score) [17]: -1.37
glycan array binding signal (z-score) (Gal(b1-3)GlcNAc6S): -1.14
glycan array binding signal (z-score) [18]: 0.408
glycan array binding signal (z-score) [19]: -0.688
glycan array binding signal (z-score) [20]: 2.89
glycan array binding signal (z-score) [21]: 3.26
glycan array binding signal (z-score) [22]: -0.07
glycan array binding signal (z-score) [23]: -0.509
glycan array binding signal (z-score) (Gal(b1-6)Gal): -1.18
glycan array binding signal (z-score) (Gal6P(b1-4)GlcNAc): -0.335
glycan array binding signal (z-score) (GalNAc(a1-3)Gal): -0.221
glycan array binding signal (z-score) (GalNAc(b1-3)Gal): -0.678
